PubChem BioAssay
The source made the active and inactive calls.

Columns and labels:
[1] = test system: Plasmodium falciparum Sir2 (PF13_0152, Sir2A); test: Plasmodium falciparum Sir2A binding compounds – biochemical, small-molecule microarray, 635 nm fluorescence, primary screen (AID 1098); settings: fluorescence 635 nm, higher = more signal;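 also: score merges spot fluorescence intensity with its signal-to-noise ratio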
[2] = probe aDKK1 binding to arrayed compounds – biochemical, biotinylated probe, 635/667 nm fluorescence, primary screen (AID 1099); settings: small-molecule microarray, higher = more signal;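 also: score merges 667nm spot fluorescence with signal to noise across triplicate slides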
[3] = probe aCHRDL2 binding to arrayed compounds – biochemical, biotinylated probe, 635/667 nm fluorescence, primary screen (AID 1100); settings: small-molecule microarray, higher = more signal
[4] = change in splice reporter luminescence, either direction, cell-based, HEK293, spliceosome inhibition project, primary screen (AID 1101); settings: HEK293 splicing luciferase reporter, 24 h, higher = more signal, called active from +8 up or from −8 down;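 also: HEK293 cells carrying a splicing-competent luciferase reporter gene; test concentration not given here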
[5] = target: Fibroblast growth factor 10 (Homo sapiens) (UniProt O15520); test: compounds binding fibroblast growth factor 10 – biochemical, small-molecule microarray, 635 nm fluorescence, primary screen (AID 1102); settings: FGF10 binding, fluorescence 635 nm, higher = more signal
[6] = test system: glycogen synthase kinase-3 (GSK3A per assay name; protocol says GSK3B); test: compounds binding glycogen synthase kinase-3 – biochemical, small-molecule microarray, 635 nm fluorescence, GSK3A, primary screen (AID 1103); settings: fluorescence 635 nm, higher = more signal; also: the record names both GSK3A and GSK3B
[7] = target: Epidermal growth factor receptor (Homo sapiens) (UniProt P00533); test: compounds binding epidermal growth factor receptor – biochemical, small-molecule microarray, 635 nm fluorescence, primary screen (AID 1104); settings: EGFR binding, higher = more signal;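 also: score merges 667 nm emission intensity with spot signal to noise over triplicate slides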
[8] = target: Follistatin-related protein 3 (Homo sapiens) (UniProt O95633); test: compounds binding follistatin-related protein 3 – biochemical, small-molecule microarray, 635 nm fluorescence, primary screen (AID 1105); settings: FSTL3 binding, higher = more signal;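 also: score merges emission near 667 nm and signal to noise per printed spot across three slides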
[9] = target: Dickkopf-related protein 1 (Homo sapiens) (UniProt O94907); test: small molecules binding DKK1 protein – biochemical, small-molecule microarray, 635 nm fluorescence scan, primary screen (AID 1106); settings: higher = more signal;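 also: score merges emission near 667 nm with signal to noise over three replicate slides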
[10] = test system: Inhibin beta A chain (activin A); test: small molecules binding activin A – biochemical, small-molecule microarray, 635 nm fluorescence scan, primary screen (AID 1107); settings: INHBA, higher = more signal;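 also: mouse activin A protein probed at 4.33 µg/mL on printed slides; score merges bound-protein fluorescence near 667 nm with spot signal-to-noise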
[11] = test system: Human papillomavirus type 1a protein E7 (residues 44-93); test: small molecules binding HPV E7 44-93 – biochemical, small-molecule microarray, residues 44-93, 635 nm fluorescence, primary screen (AID 1108); settings: fluorescence 635 nm, higher = more signal;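 also: E7 fragment applied at 1 µg/mL in TBST for 1 h at 4 C; score combines spot fluorescence with its signal to noise ratio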
[12] = hepatitis C replication reporter changes, two-sided – Huh7 cells, luciferase reporter, HCV replication inhibitor project, primary screen (AID 1109); settings: Huh7 HCV replicon luciferase reporter, 48 h; higher = more signal;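 also: huh7 hepatoma cells harbouring a luciferase neomycin HCV replicon reporter; luciferase luminescence as measure of HCV replicon replication; test concentration not given here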
[13] = target: Left-right determination factor 2 (Homo sapiens) (UniProt O00292); test: small molecules binding LEFTY2 protein – biochemical, small-molecule microarray, 635 nm fluorescence scan, primary screen (AID 1110); settings: higher = more signal
[14] = target: Calmodulin-1 (Homo sapiens) (UniProt P0DP23); test: small molecules binding calmodulin-1 with EGTA – biochemical, small-molecule microarray, Cy5-labelled CALM1, profiling panel (AID 1111); settings: Cy5-CALM1 binding fluorescence, higher = more signal;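 also: labelled calmodulin applied in Tris saline Tween buffer holding calcium plus EGTA and DTT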
[15] = target: Calmodulin-1 (Homo sapiens) (UniProt P0DP23); test: small molecules binding Ca-loaded calmodulin-1 – biochemical, small-molecule microarray, Cy5-labelled CALM1, plus calcium, artefact control for SMM control-protein annotation, profiling panel (AID 1112); settings: Cy5-CALM1 binding fluorescence, higher = more signal;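 also: score merges spot fluorescence with signal to noise from triplicate slides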
[16] = probe aWnt5a binding to arrayed compounds – biochemical, biotinylated probe, 635/667 nm fluorescence, primary screen (AID 1113); settings: small-molecule microarray, higher = more signal;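 also: score merges 667 nm fluorescence intensity with signal-to-noise per printed feature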
[17] = probe aShh binding to arrayed compounds – biochemical, biotinylated probe, 635/667 nm fluorescence, primary screen (AID 1114); settings: small-molecule microarray, higher = more signal;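 also: probe is biotin-labelled aShh protein from a stem cell growth factor screen; measures binding of labelled protein to compounds printed on the slide; score merges feature fluorescence at 667 nm with signal-to-noise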
[18] = probe aNog binding to arrayed compounds – biochemical, biotinylated probe, 635/667 nm fluorescence, primary screen (AID 1115); settings: small-molecule microarray, higher = more signal;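 also: probe is biotinylated aNog protein used at 0.15 µg/mL for 1 h at 4 C; z-score combines 667 nm fluorescence of each spot with its signal to noise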
[19] = target: Torsin-1A-interacting protein 1 (Homo sapiens) (UniProt Q5JTV8); test: compound microarray binding of lysate hLAP1 – cell lysate, small-molecule microarray, COS7 lysate, 635/667 nm fluorescence, primary screen (AID 1116); settings: 635 nm fluorescence, higher = more signal
[20] = target: Alpha-bungarotoxin (Bungarus multicinctus) (UniProt P60615); test: compounds binding labelled alpha-BTX control protein – biochemical, small-molecule microarray, Alexa647 label, 635/667 nm fluorescence, artefact control for SMM control protein annotation, profiling panel (AID 1117); settings: alpha-BTX-A647 binding fluorescence, higher = more signal
Alpha-bungarotoxin (Bungarus multicinctus), sequence (P60615 whole entry, looked up): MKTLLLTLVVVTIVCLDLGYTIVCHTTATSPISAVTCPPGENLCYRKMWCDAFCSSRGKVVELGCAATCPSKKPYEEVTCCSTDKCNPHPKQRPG

Fibroblast growth factor 10 (Homo sapiens), sequence (O15520 whole entry, looked up): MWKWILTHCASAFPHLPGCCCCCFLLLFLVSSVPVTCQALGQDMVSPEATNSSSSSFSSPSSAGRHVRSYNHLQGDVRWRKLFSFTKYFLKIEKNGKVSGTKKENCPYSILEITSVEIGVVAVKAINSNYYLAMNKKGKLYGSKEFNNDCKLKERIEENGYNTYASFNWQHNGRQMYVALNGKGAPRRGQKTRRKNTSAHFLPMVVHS
Epidermal growth factor receptor (Homo sapiens), sequence (P00533 whole entry, looked up): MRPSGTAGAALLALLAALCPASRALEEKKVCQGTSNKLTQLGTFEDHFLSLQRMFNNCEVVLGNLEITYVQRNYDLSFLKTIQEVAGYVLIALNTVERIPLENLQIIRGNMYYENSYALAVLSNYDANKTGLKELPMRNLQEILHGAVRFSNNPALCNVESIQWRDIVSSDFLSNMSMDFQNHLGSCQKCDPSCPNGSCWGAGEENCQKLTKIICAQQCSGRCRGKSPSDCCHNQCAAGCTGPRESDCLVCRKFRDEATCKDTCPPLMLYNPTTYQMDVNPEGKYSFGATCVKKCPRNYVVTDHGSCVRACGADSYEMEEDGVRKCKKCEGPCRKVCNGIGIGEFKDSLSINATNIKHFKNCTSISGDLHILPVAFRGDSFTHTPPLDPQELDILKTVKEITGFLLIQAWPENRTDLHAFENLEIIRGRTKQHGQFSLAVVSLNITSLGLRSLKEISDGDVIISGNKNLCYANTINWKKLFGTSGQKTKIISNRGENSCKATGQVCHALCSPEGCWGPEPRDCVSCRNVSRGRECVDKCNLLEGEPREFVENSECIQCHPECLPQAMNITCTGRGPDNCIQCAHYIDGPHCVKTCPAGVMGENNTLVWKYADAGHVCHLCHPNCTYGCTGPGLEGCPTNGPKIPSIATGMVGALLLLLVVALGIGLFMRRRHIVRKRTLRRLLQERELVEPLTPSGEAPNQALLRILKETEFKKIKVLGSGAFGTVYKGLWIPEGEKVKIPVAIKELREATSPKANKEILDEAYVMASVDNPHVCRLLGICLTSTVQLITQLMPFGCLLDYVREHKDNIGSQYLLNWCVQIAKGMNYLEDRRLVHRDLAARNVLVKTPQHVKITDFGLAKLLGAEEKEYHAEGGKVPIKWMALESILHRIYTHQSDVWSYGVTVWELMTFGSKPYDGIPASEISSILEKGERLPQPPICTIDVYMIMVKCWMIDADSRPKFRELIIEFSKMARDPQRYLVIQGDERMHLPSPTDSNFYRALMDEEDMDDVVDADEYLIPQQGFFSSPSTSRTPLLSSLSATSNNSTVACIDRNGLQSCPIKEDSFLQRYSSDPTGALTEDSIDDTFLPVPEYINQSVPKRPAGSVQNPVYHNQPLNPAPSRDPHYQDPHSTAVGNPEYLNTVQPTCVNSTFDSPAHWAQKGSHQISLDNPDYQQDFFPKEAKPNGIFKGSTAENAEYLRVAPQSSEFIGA
Follistatin-related protein 3 (Homo sapiens), sequence (O95633 whole entry, looked up): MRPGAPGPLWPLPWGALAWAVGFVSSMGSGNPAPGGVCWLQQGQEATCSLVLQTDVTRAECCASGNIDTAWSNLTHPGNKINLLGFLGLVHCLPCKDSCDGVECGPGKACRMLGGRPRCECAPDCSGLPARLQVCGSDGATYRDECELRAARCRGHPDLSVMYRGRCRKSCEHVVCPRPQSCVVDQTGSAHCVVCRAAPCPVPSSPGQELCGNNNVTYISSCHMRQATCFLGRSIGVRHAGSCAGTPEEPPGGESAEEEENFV
Torsin-1A-interacting protein 1 (Homo sapiens), sequence (Q5JTV8 whole entry, looked up): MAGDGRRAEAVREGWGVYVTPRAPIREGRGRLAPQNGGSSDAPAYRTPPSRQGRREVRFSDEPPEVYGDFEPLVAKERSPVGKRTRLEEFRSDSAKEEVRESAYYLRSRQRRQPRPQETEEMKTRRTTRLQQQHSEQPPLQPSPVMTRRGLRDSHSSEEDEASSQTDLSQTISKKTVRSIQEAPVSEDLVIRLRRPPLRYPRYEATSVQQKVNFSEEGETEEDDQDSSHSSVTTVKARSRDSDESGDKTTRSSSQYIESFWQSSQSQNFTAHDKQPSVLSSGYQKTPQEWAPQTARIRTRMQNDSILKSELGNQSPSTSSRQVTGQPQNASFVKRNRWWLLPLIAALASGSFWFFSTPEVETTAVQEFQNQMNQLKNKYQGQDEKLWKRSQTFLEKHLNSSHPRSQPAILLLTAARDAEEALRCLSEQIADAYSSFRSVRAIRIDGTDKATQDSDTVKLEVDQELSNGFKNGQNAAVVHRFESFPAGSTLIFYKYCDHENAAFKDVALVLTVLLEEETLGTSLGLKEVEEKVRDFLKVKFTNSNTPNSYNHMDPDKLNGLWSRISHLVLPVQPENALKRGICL
Left-right determination factor 2 (Homo sapiens), sequence (O00292 whole entry, looked up): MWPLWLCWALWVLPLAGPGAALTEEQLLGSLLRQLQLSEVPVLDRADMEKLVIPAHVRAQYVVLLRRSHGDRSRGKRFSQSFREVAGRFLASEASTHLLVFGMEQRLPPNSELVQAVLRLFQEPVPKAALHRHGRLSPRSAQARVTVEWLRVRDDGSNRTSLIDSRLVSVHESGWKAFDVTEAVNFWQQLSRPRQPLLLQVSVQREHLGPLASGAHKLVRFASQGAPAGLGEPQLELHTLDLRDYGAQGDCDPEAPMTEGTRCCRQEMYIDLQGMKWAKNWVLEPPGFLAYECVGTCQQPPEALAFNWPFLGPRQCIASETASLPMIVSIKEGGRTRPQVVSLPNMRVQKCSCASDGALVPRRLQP
Dickkopf-related protein 1 (Homo sapiens), sequence (O94907 whole entry, looked up): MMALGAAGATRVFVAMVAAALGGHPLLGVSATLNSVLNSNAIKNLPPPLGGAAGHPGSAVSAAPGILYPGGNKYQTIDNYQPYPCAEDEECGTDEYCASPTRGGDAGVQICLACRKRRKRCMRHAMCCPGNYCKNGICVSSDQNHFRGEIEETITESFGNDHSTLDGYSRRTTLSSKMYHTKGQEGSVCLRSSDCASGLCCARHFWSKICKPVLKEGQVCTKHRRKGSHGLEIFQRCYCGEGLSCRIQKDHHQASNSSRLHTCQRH

| SMILES | composite z-score [1] | composite z-score [2] | composite z-score [3] | z-score [4] | composite z-score [5] | composite z-score [6] | composite z-score [7] | composite z-score [8] | composite z-score [9] | composite z-score [10] | composite z-score [11] | z-score [12] | composite z-score [13] | composite z-score [14] | composite z-score [15] | composite z-score [16] | composite z-score [17] | composite z-score [18] | composite z-score [19] | composite z-score [20] |
| --- | --- | --- | --- | --- | --- | --- | --- | --- | --- | --- | --- | --- | --- | --- | --- | --- | --- | --- | --- | --- |
| COCCCNC(=O)[C@@]1(CCC(=O)OC(C)(C)C)N=C(c2ccc(OCCCO)cc2)O[C@H]1c1ccccc1CN=[N+]=[N-] | 1.62 | 0.965 | 1.08 | -0.228 (inactive) | 1.56 | 1.13 | 0.123 | 0.932 | 0.119 | 0.471 | 1.49 | 0.43 | -0.139 | 1.39 | 0.854 | 0.112 | 0.0898 | 1.36 | 2.28 | 2.19 |
| O=C1O[C@@H](c2ccccc2)[C@@H](c2ccccc2)N2[C@@H](c3ccc(OCCO)cc3)[C@]3(C(=O)Nc4ccc(C#CC5=CCCCC5)cc43)[C@@H](C(=O)O)[C@H]12 | 0.87 | 0.82 | 0.431 | 0.618 (inactive) | 0.43 | 0.661 | 0.257 | 0.636 | 0.581 | 0.784 | 0.594 | -1.63 | 0.374 | 2.23 | 1.15 | -0.102 | -0.107 | 0.167 | 1.57 | 2.89 |
| CC(C)c1ccc(NN2C(C(O)c3c(F)cccc3Cl)C=CC3C(=O)N(c4ccccc4)C(=O)C32)cc1 (stereo not given) | 0.683 | 1.24 | 1.13 | -1.11 (inactive) | 0.62 | 0.852 | 0.389 | 0.766 | -0.247 | 0.945 | 1.23 | -0.242 | 0.0094 | 1.88 | 0.98 | 0.136 | 1.38 | 1.94 | 0.47 | 1.81 |
| CCOC(=O)C[C@H]1[C@H](OC(=O)c2ccc(-c3ccccc3)cc2)[C@@H](NC(=O)c2ccc(-c3ccccc3)cc2)c2cc(OCCCO)ccc2N1C(=O)Cc1ccc(OC)cc1 | -0.253 | -0.0067 | 0.45 | 0.101 (inactive) | 0.256 | -0.194 | -0.0509 | -0.0478 | 0.0032 | 0.638 | 0.629 | -1.27 | -0.186 | 0.382 | -0.971 | -0.0765 | -0.366 | -0.456 | 0.575 | 0.0738 |
| COC(=O)c1ccc(C23CC2(C(NP(=O)(c2ccccc2)c2ccccc2)c2ccccc2)C3)cc1 (stereo not given) | 0.36 | 1.83 | 1.39 | -3.03 (inactive) | 0.831 | -0.0094 | 0.134 | 0.835 | -0.63 | 0.893 | 1.31 | -1.17 | -0.0656 | 2.35 | 0.696 | 0.195 | 0.484 | -0.708 | 2.58 | 1.38 |
| O=C/C=C/c1ccc2c(c1)OCO2 | 0.229 | -0.295 | -0.475 | -0.675 (inactive) | 0.562 | 0.469 | 0.614 | 0.506 | 0.486 | 1.25 | 0.283 | 0.301 | 0.528 | -1.18 | -0.755 | -0.0748 | -0.35 | -0.441 | 0.122 | 0.591 |
| Cc1ccc(F)cc1S(=O)(=O)N[C@@H]1CCN(Cc2ccc(-c3ccccc3)cc2)C1 | 0.293 | -0.188 | -0.318 | 1.18 (inactive) | 0.927 | 0.205 | 0.156 | 0.239 | 0.138 | 0.42 | 0.504 | -4.36 | 0.473 | -0.452 | -0.578 | -0.129 | -0.0011 | -0.316 | 0.668 | 0.116 |
| COc1ccc(C(O)C2C=CC3C(=O)NC(=O)C3N2Nc2ccccn2)cc1OCc1ccccc1 (stereo not given) | 0.524 | 0.0679 | 0.668 | 1.04 (inactive) | -0.0457 | 0.13 | 0.208 | 0.187 | -0.236 | 0.557 | -0.156 | -0.129 | -0.0932 | 0.916 | 0.0805 | -0.15 | -0.0886 | 0.185 | 0.474 | 0.251 |
| COCCOC(=O)N1C(=O)[C@@]2(c3cc(C#CCC(C(=O)OC)C(=O)OC)ccc31)[C@H](c1ccc(O)cc1)N1[C@H](c3ccccc3)[C@H](c3ccccc3)OC(=O)[C@H]1[C@@H]2C(N)=O | 0.224 | 0.36 | 0.461 | -1.06 (inactive) | 0.833 | 1.06 | 0.212 | 0.825 | 0.417 | 0.626 | 0.698 | -0.633 | 0.715 | 0.537 | -0.259 | 0.0297 | 0.0469 | 1.29 | 1.03 | 0.944 |
| COc1ccc(CCNC(=O)[C@@]2(Sc3ccc(C)cc3)CC(=O)N(Cc3ccccc3Cl)[C@@H]2c2ccc(CO)cc2I)cc1 | 0.661 | 0.195 | 0.989 | -1.1 (inactive) | -0.778 | 0.351 | -1.08 | -0.78 | -1.15 | 1.24 | 0.552 | -1.98 | -0.736 | -0.252 | -0.0371 | -0.184 | 0.157 | 0.384 | 1.08 | 0.42 |
